High-throughput results (PubChem BioAssay)
CYP2C9 act = human CYP2C9 activators, primary screen, biochemical, luminescence; Cytochrome P450 2C9 (Homo sapiens), P11712; recombinant CYP2C9, luciferin-H conversion; stronger effect = higher value; factor 1 = untreated enzyme, 0 = blocked; activation factor at 5 µM; 1.4% of 96,000 active;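 active = activation factor of 2 or more for CYP2C9 at a 5 µM dose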;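 also: 0 = sulfaphenazole-blocked wells and 1 = vehicle-only wells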
CYP2C9 inh = blockers of cytochrome P450 2C9 activity – biochemical, luminescence, ADME assay, primary screen; P11712; CYP2C9 Supersomes, luciferin-H conversion; inhibition, % at 5 µM; 20% of 96,000 active;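 active = blocking of liver enzyme CYP2C9 beyond about 50% at 5 µM, limit read from the data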
CYP2C19 inh = blockers of cytochrome P450 2C19 activity – biochemical, luminescence, ADME assay, primary screen | P33261 | CYP2C19 Supersomes, luciferin-H EGE luminescence, 30 min | inhibition, % at 5 µM | 21% of 96,000 active | AID 778, 2007;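 active = CYP2C19 inhibition above a set limit at 5 µM in the primary screen, cut at about 50% in these data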;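 also: plate controls were negative control wells for no effect and 2.5 mM tranylcypromine positive control for full effect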
sEH inhibitor = soluble epoxide hydrolase inhibitors, primary screen, biochemical, human sEH; Bifunctional epoxide hydrolase 2 (Homo sapiens), P34913; recombinant human sEH enzymatic activity assay; inhibition, % at 2 µM; 0.34% of 91,000 active; in the data active = inhibition above about 80%
Target sequence (P34913 whole entry, looked up): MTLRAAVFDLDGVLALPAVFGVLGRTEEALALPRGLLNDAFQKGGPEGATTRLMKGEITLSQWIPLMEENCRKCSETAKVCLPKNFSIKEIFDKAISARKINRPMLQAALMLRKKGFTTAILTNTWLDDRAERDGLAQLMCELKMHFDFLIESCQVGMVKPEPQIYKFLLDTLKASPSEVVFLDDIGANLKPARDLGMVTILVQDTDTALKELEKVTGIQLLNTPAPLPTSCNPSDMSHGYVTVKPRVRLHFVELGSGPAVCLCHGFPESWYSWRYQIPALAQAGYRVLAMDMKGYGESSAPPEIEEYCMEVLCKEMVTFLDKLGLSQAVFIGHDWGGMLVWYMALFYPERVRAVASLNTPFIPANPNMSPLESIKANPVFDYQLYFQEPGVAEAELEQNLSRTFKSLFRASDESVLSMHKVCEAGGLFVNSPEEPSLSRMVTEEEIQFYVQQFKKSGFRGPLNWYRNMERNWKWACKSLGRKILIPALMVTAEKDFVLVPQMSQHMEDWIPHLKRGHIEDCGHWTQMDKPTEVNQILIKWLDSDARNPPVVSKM
sEH activator = soluble epoxide hydrolase activators, primary screen, biochemical, human sEH; purified human sEH enzymatic activity, activator screen; 0.04% of 91,000 active; activation, % at 2 µM; in the data active = activation above about 37%
CYP2C19 act = human CYP2C19 activators, primary screen, biochemical, luminescence | Cytochrome P450 2C19 (Homo sapiens), P33261 | recombinant CYP2C19, luciferin-H EGE luminescence; stronger effect = higher value; 0 = fully inhibited enzyme, 1 = untreated enzyme | activation factor at 5 µM | 96,000 tested, under 10 active | AID 1025, 2008;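 active = activation factor of at least 2 at 5 µM in the primary screen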;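 also: 0 = wells with 2.5 mM tranylcypromine and 1 = vehicle-only wells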
* marks the source's active call; other numbers are inactive results; nt = not tested or not shown. Hits are enriched below; roughly 27% of the tested compounds scored in any of these assays.

SMILES	CYP2C9 act	CYP2C9 inh	CYP2C19 inh	sEH inhibitor	sEH activator	CYP2C19 act
O=C(CSc1ncn[nH]1)Nc1ccc(Br)cc1F	0.9	6	82*	-2	3	0.2
COc1ccc(C(=O)NCC(C)C)c(OC)c1	nt	nt	nt	11	-6	nt
Cc1ccc(Nc2nc3nonc3nc2N(C)C)cc1	1	5	14	-2	2	0.9
COc1ccc(-c2cc(=O)n(-c3nc4ccccc4[nH]3)[nH]2)cc1	0.7	28	-22	19	-16	1.2
CCn1c(SCc2cccc(C(=O)O)c2)nnc1-c1ccccc1	0.9	6	-1	-5	5	1
CC1CCN(S(=O)(=O)c2ccc(NC(=O)CCN3C(=O)c4ccccc4C3=O)cc2)CC1	0.1	94*	62*	-19	17	0.4
O=C(CCN1C(=O)C2CC=C(Cl)CC2C1=O)N1CCCCC1 (stereo not given)	1.1	-9	22	-6	5	0.8
CCOC(=O)N1CCN(C/C(C)=C/c2ccccc2)CC1	0.4	65*	61*	8	-7	0.4
CCOc1ccc(-n2c(SCC(=O)Nc3ccc(OC)cc3OC)nc3c(c2=O)SCC3)cc1	0.6	44	39	2	-4	0.6
c1ccc(-c2ccc(-c3cnc4n3CCCCC4)cc2)cc1	0.3	66*	40	6	-4	0.6
COc1cc(C)c(S(=O)(=O)N2CCOCC2)cc1C(C)C	0.9	10	53*	4	-4	0.5
CCN(CC)C(=O)CN1C(=O)C2CC=C(Cl)CC2C1=O (stereo not given)	1	-2	1	-13	15	1
CN1Cc2c(N3CCOCC3)nc(SCc3ccccc3)c(C#N)c2CC1(C)C	0.1	91*	41	nt	nt	0.6
COc1ccccc1OCC(=O)Nc1ccc(O)cc1C(=O)O	0.9	14	-20	2	-1	1.2
CCOC(=O)Cc1csc(NC(=O)CCS(=O)(=O)Cc2ccccc2)n1	0.5	53*	31	-12	10	0.7
Cc1cccc(C2Nc3ccccc3C(=O)N2c2ccc(F)cc2)n1 (stereo not given)	nt	nt	nt	20	-19	nt
O=C(Oc1ccccc1)c1ccccc1OS(=O)(=O)c1ccccc1	0.4	59*	44	10	-10	0.6
O=C(Nc1ccccc1)O/N=C/c1ccncc1	0.4	60*	70*	1	4	0.3
Cc1[nH]c2ccccc2c1SCCNC(=O)c1ccc(Br)o1	nt	nt	nt	19	-19	nt
O=C(CCc1ccccc1)NNC(=S)NC(=O)c1ccc(Cl)cc1	0.6	43	20	-4	6	0.8
Cc1ccc(-c2nc3ncccn3c2NC2CCCC2)o1	1	1	3	6	-4	1
COc1cccc(C(=O)Oc2cc(-c3ccccc3)no2)c1	0.9	6	-3	-6	7	1
O=C(COc1ccc(Br)cc1)N1CCCCCC1	0.7	31	94*	nt	nt	0.1
COc1ccccc1CN1CC(C(=O)NC2CCCCC2)CC1=O (stereo not given)	1.2	-20	12	11	-12	0.9
COc1ccc(C(C)=O)cc1COC(=O)c1c(C)noc1C	0.5	52*	61*	-10	8	0.4
SMILES	CYP2C9 act	CYP2C9 inh	CYP2C19 inh	sEH inhibitor	sEH activator	CYP2C19 act
COc1ccc(-c2nnc(SCC(=O)NCc3cccs3)n2C)cc1	nt	nt	nt	3	0	nt
C=C1CC2C=C(NC(C)=O)CC(C1)C2 (stereo not given)	1	4	20	-4	1	0.8
CCCCNC(=O)c1onc(CSc2ccccc2CC)c1C(=O)O	0.3	72*	16	8	-3	0.8
CCOC(=O)c1c(C(C)(C)C)oc2ccc(OCC#N)cc12	0.4	57*	20	3	-3	0.8
CCOc1ccc2nc(SCc3ccccc3C#N)sc2c1	2.5*	-147	51*	4	-2	0.5
Cc1nn(CCCC(=O)N2CCc3ccccc3C2)c(=O)c2cc3sccc3n12	0.5	51*	54*	6	-7	0.5
N#Cc1c(NCCCO)nc(-c2ccccc2)c2c1CCCC2	0	97*	93*	-15	15	0.1
Cc1cc2n(n1)SC(Nc1cc(Cl)ccc1Cl)N2 (stereo not given)	nt	nt	nt	2	-4	nt
CCNc1ccc2c(Cl)cc(=O)oc2c1	1	0	-5	-16	14	1
CCc1ccc(NC2=NCC(=O)N2c2ccc3c(c2)OCCO3)cc1	nt	nt	nt	1	3	nt
CCc1ccc2c(c1)cc(CN(C(=S)Nc1ccccc1)C1CC1)c1nnnn12	0.5	48	10	nt	nt	0.9
O=S(=O)(c1ccccc1)N(Cc1nc(-c2ccccc2)no1)C1CCCCC1	0.1	93*	50*	9	-10	0.5
COc1ccc(C(O)c2nccn2Cc2ccccc2)cc1OC (stereo not given)	1.1	-8	41	11	-9	0.6
COc1ccccc1CNC(=O)c1cnn2c(C(F)F)cc(C)nc12	2.2*	-120	61*	-1	2	0.4
O=C1c2ccccc2C(=O)c2c1cccc2N1CCOCC1	0.5	50	47	-7	8	0.5
COc1ccc(-c2nc(CSCC(=O)NC3CCCc4ccccc43)c(C)o2)cc1 (stereo not given)	0.4	58*	63*	0	0	0.4
Nc1nonc1NC(=O)CSc1nc2ccccc2s1	0.9	8	79*	4	-3	0.2
COc1ccccc1-c1nnc(SCC(=O)Nc2ccc(S(N)(=O)=O)cc2)n1C	0.2	76*	38	-8	4	0.6
Cc1cccc(NC(=O)CSc2nnc(-c3ccc(S(=O)(=O)N4CCCC4)cc3)o2)c1	0.3	66*	17	-12	11	0.8
CCOC(=O)C1=C(C)Nc2nc(=S)[nH]n2C1c1ccc(Cl)cc1 (stereo not given)	0.7	28	37	-7	5	0.6
CCOc1ccc(C2C(C(=O)c3cccs3)=C(O)C(=O)N2CCCn2ccnc2)cc1 (stereo not given)	0.3	73*	16	-10	10	0.8
CC(=O)CCc1c(C)[nH]c2ccccc2c1=O	2.2*	-117	-7	-6	5	1.1
CCOC(=O)c1ccc2c(c1)nc(SCC(=O)c1cc3ccccc3o1)n2CC	0.2	78*	41	-19	15	0.6
CC(Oc1ccc(Cl)cc1Cl)C(=O)Nc1ccncc1 (stereo not given)	0	98*	100*	10	-9	0
CCC(Sc1nc2cc3c(cc2c(=O)n1Cc1ccco1)OCO3)C(=O)NCCOC (stereo not given)	0.7	26	39	7	-8	0.6
Cn1c(SCc2ccc(F)cc2)nnc1-c1cccs1	0.9	10	38	-15	14	0.6
